In the supplement of paper PMC8975748:
Where a name gives a salt, the structure may show the parent alone.

These compounds were tested on Saccharomyces cerevisiae BY4741 SeMeCo community (assay: z-score of subpopulation abundance vs DMSO median, subpopulation auxotrophic for LU; higher = larger share of this subpopulation than in DMSO controls). Details: 10 µM; 24 h; SM minimal medium; subpopulation (auxotrophy): LU.
Procedure: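 Fluorescent four-plasmid SeMeCo (self-establishing metabolically cooperating S. cerevisiae BY4741 community; plasmids pH-mRuby2, pL-mWasabi, pU-eCFP, pM-TagRFP657) was grown 24 h in minimal SM medium with each Selleck FDA-approved drug at 10 µM in 384-well plates. Cells were fixed and imaged by high-content confocal microscopy. For each auxotrophic subpopulation (and the prototroph), a z-score gives the deviation from the DMSO vehicle-control population median.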

Row | SMILES | z-score of subpopulation abundance
1 | COc1ccc2c3c1O[C@H]1C[C@@H](O)C=C[C@@]31CCN(C)C2 [Galanthamine HBr] | 0.01
2 | CCC(C)n1ncn(-c2ccc(N3CCN(c4ccc(OCC5COC(Cn6cncn6)(c6ccc(Cl)cc6Cl)O5)cc4)CC3)cc2)c1=O (stereo not given) [Itraconazole] | -0.44
3 | N=C(N)NC(=N)N1CCOCC1 [Moroxydine HCl] | 0.31
4 | OB1OCc2cc(F)ccc21 [Tavaborole (AN-2690)] | 4.22
5 | COc1ccc(CCN(C)CCCC(C#N)(c2ccc(OC)c(OC)c2)C(C)C)cc1OC (stereo not given) [Verapamil HCl] | -0.58
6 | Cc1nnc(SCC2=C(C(=O)O)N3C(=O)[C@@H](NC(=O)Cn4cnnn4)[C@H]3SC2)s1 [Cefazolin Sodium] | 1.43
7 | N[C@@H]1CN(c2c(F)cc3c(=O)c(C(=O)O)cn([C@@H]4C[C@@H]4F)c3c2Cl)CC12CC2 [Sitafloxacin Hydrate] | 0.44
8 | COc1ccc2[nH]c([S+]([O-])Cc3ncc(C)c(OC)c3C)nc2c1 (stereo not given) [Omeprazole] | 0.12
9 | CC(C(=O)O)c1ccc2c(c1)CC(=O)c1ccccc1S2 (stereo not given) [Zaltoprofen] | -0.2
10 | OC(c1cc(C(F)(F)F)nc2c(C(F)(F)F)cccc12)C1CCCCN1 (stereo not given) [Mefloquine HCl] | 1.02
11 | Nc1ccc(S(=O)(=O)NC(=O)c2ccccc2)cc1 [Sulfabenzamide] | -0.03
12 | Cc1c(-c2ccc(O)cc2)n(Cc2ccc(OCCN3CCCCCC3)cc2)c2ccc(O)cc12 [Bazedoxifene Acetate] | 0.06
13 | CCCc1nn(C)c2c(=O)[nH]c(-c3cc(S(=O)(=O)N4CCN(C)CC4)ccc3OCC)nc12 [Sildenafil] | -0.5
14 | O=c1[nH]c2ccccc2n1CCN1CCN(c2cccc(C(F)(F)F)c2)CC1 [Flibanserin] | -0.2
15 | Cc1nc(NC(=O)N2CCC[C@H]2C(N)=O)sc1-c1ccnc(C(C)(C)C(F)(F)F)c1 [Alpelisib (BYL719)] | 0.28
16 | Nc1cc(C(Cl)=C(Cl)Cl)c(S(N)(=O)=O)cc1S(N)(=O)=O [Clorsulon] | 0.95
17 | CS(=O)(=O)c1ccc([C@@H](O)[C@@H](CF)NC(=O)C(Cl)Cl)cc1 [Florfenicol] | -0.09
18 | CCCCC(=O)O[C@H]1CC[C@H]2[C@@H]3CCc4cc(O)ccc4[C@H]3CC[C@]12C [Estradiol valerate] | -0.16
19 | CC1=C(C(=O)OC(C)C)C(c2cccc([N+](=O)[O-])c2)C(C(=O)OC2CN(C(c3ccccc3)c3ccccc3)C2)=C(N)N1 (stereo not given) [Azelnidipine] | 0.86
20 | C[C@@H](O)[C@H]1C(=O)N2C(C(=O)O)=C(S[C@@H]3CN[C@H](CNS(N)(=O)=O)C3)[C@H](C)[C@H]12 [Doripenem Hydrate] | 0.22

Row | SMILES | z-score of subpopulation abundance
21 | C[C@H]1COc2c(N3CCN(C)CC3)c(F)cc3c(=O)c(C(=O)O)cn1c23 [Levofloxacin] | -0.77
22 | C[C@H]1O[C@@H](O[C@H]2[C@@H](O)C[C@H](O[C@H]3[C@@H](O)C[C@H](O[C@H]4CC[C@@]5(C)[C@H](CC[C@@H]6[C@@H]5C[C@@H](O)[C@]5(C)[C@@H](C7=CC(=O)OC7)CC[C@]65O)C4)O[C@@H]3C)O[C@@H]2C)C[C@H](O)[C@@H]1O [Digoxin] | -0.6
23 | CC(=O)[C@H]1CC[C@H]2[C@@H]3CCC4=CC(=O)CC[C@]4(C)[C@H]3CC[C@]12C [Progesterone] | -1.24
24 | O=c1ccc2cc(O)c(O)cc2o1 [Esculetin] | -7.32
25 | O=C(c1ccc(F)cc1)C1CCN(CCn2c(=O)[nH]c3ccccc3c2=O)CC1 [Ketanserin] | -0.66
26 | CN1C2CCCC1CC(NC(=O)c1nn(C)c3ccccc13)C2 (stereo not given) [Granisetron HCl] | -0.06
27 | CCCCCCCCCCCCCCCCOP(=O)([O-])OCC[N+](C)(C)C [Miltefosine] | 7.16
28 | CCOC(=O)CCC(=O)O[C@H]1[C@H](O[C@@H]2[C@@H](C)[C@H](O[C@H]3C[C@@](C)(OC)[C@@H](O)[C@H](C)O3)[C@@H](C)C(=O)O[C@H](CC)[C@@](C)(O)[C@H](O)[C@@H](C)C(=O)[C@H](C)C[C@@]2(C)O)O[C@H](C)C[C@@H]1N(C)C [Erythromycin Ethylsuccinate] | 0.76
29 | O=C1c2c(O)ccc(O)c2C(=O)c2c(NCCNCCO)ccc(NCCNCCO)c21 [Mitoxantrone 2HCl] | 3.06
30 | COc1ccc(NS(=O)(=O)c2ccc(N)cc2)nn1 [Sulfamethoxypyridazine] | -0.73
31 | N[C@@H](CCC(=O)O)C(=O)O [(S)-Glutamic acid] | -0.36
32 | Cc1cccc(N(C)C(=S)Oc2ccc3ccccc3c2)c1 [Tolnaftate] | -0.35
33 | O=C(Cn1ccnc1[N+](=O)[O-])NCc1ccccc1 [Benznidazole] | -0.43
34 | CC(C)Cc1ccc(C(C)C(=O)O)cc1 (stereo not given) [Ibuprofen Lysine] | -4.01
35 | Cc1onc(-c2ccccc2Cl)c1C(=O)N[C@@H]1C(=O)N2[C@@H]1SC(C)(C)[C@@H]2C(=O)O [Cloxacillin Sodium] | 0.4
36 | NCC[C@H](O)C(=O)N[C@@H]1C[C@H](N)[C@@H](O[C@H]2O[C@H](CN)[C@@H](O)[C@H](O)[C@H]2O)[C@H](O)[C@H]1O[C@H]1O[C@H](CO)[C@@H](O)[C@H](N)[C@H]1O [Amikacin disulfate] | 0.07
37 | COc1ccnc(C[S+]([O-])c2nc3cc(-n4cccc4)ccc3[nH]2)c1C (stereo not given) [Ilaprazole sodium] | -0.87
38 | CO/N=C(/C(=O)N[C@@H]1C(=O)N2C(C(=O)OCOC(=O)C(C)(C)C)=C(C)CS[C@H]12)c1csc(N)n1 [Cefetamet pivoxil hydrochloride] | 0.94
39 | O=c1n(CCCN2CCN(c3cccc(Cl)c3)CC2)nc2ccccn12 [Trazodone HCl] | -0.97
40 | CC[C@H]1OC(=O)[C@H](C)[C@@H](O[C@H]2C[C@@](C)(OC)[C@@H](O)[C@H](C)O2)[C@H](C)[C@@H](O[C@@H]2O[C@H](C)C[C@H](N(C)C)[C@H]2O)[C@](C)(O)C[C@@H](C)C(=O)[C@H](C)[C@H]2OC(=O)O[C@@]21C [Erythromycin Cyclocarbonate] | 0.04
